Each structure is given as a SMILES string. The whole screen tested about 96,000 compounds, of which about 19,000 (20%) were called active. The list is a sample of the results. A number with no mark means an inactive call.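 How the source made its calls: active means blocking of liver enzyme CYP2C9 beyond about 50% at 5 µM (limit read from the data); inactive means the rest.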

Usually inhibition stands for the drop in the measured response relative to a control, in per cent.

Cytochrome P450 2C9 (Homo sapiens), sequence (P11712 whole entry, looked up): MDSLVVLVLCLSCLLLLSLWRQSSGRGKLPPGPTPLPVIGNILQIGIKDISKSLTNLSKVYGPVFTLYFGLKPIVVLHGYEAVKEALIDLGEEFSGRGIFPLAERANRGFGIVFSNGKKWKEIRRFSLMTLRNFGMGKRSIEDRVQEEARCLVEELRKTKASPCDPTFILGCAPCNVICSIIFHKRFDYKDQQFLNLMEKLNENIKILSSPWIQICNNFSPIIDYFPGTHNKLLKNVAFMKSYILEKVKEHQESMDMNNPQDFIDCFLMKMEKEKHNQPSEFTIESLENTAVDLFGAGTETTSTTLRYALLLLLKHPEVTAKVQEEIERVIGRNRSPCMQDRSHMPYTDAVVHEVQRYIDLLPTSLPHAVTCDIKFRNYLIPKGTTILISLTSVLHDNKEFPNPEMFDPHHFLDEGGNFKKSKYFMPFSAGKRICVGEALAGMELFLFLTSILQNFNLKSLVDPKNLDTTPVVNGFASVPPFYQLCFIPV

The assay addresses Cytochrome P450 2C9 (Homo sapiens) (UniProt P11712). Put plainly: blockers of cytochrome P450 2C9 activity – biochemical, luminescence, ADME assay, primary screen (AID 777). As to conditions: CYP2C9 Supersomes, luciferin-H conversion, at 5 µM, active compounds read high.
As to `O=C(COc1ccc2c3c(c(=O)oc2c1)CCC3)NC1CCCCC1`, the inhibition was 73.7% (active).
To `N/C(=N\OC(=O)c1cc(-c2ccccc2)nc2ccccc12)c1ccncc1` belongs 97.7% (active); to `COCCNC(=O)COc1ccccc1C`, 4.4%; to `CCC(=O)Nc1ccc(C(=O)Nc2cc(C)on2)cc1`, 8.5%.
As for `O=C(NCc1cccs1)c1ccc2c(c1)ncn2C1CCCC1`, the figure is 25.4%; as for `O=[N+]([O-])c1ccc(N2CCN(S(=O)(=O)c3ccc4ccccc4c3)CC2)cc1NCc1ccco1`, 27.8%; as for `CCCSc1nc(NCc2ccco2)c2c3c(sc2n1)COC(C)(CC)C3` (stereo unspecified), 45.6%.
To `CNC(=O)c1nnn(-c2ccccc2)c1C(=O)NC` belongs -7.1%.
Consider `O=C(NCC12CC3CC(C1)CC(CNC(=O)N1CCCC1)(C3)C2)N1CCCC1`, for which the inhibition was -12.3%.
Turning to `Cc1ccc(C(=O)Nc2nnc(-c3cccs3)s2)cc1C`, the inhibition is 2%.
`CC(C)(C)n1nnnc1C(c1ccc(F)cc1)N1CCN(Cc2ccc3c(c2)OCO3)CC1` (stereo unspecified): the inhibition is 30.9%.
As for `Cc1ccc(NC(=O)c2nc[nH]c2C(=O)N2CCCCC2)c(C(=O)c2ccccc2)c1`, the figure is 40.9%; as for `CCCOC(=O)c1[nH]c2c(c1C)C(=O)CC(c1cccs1)C2` (stereo unspecified), 72.3% (active).
As to `Cn1c(SCC(=O)C(C)(C)C)nnc1-c1ccccn1`, the inhibition was -0.6%.
As for `Cc1nn(C(=O)c2ccoc2C)c(N)c1-c1ccccc1`, the figure is 26.4%; as for `Cc1cc(C)c(C)c(S(=O)(=O)Nc2ccc(O)cc2)c1C`, -16.6%; as for `COC(=O)C1=C(C)NC2=C(C(=O)c3ccccc32)C1c1ccc(-c2ccc(C(=O)O)cc2)o1` (stereo unspecified), 97.3% (active).
As for `O=C(O)CN1C(=O)CC(Cc2ccccc2)C1=O` (stereo unspecified), the figure is 7.4%; as for `COc1ccc(-n2nc3c(c2NC(=O)Cc2cccc(C)c2)CS(=O)C3)cc1` (stereo unspecified), -1.9%; as for `CCCCOC(=O)c1[nH]c(C)c(C(=O)OC)c1C`, 61.2% (active).
To `NC(CSC12CC3CC(CC(C3)C1)C2)C(=O)O` (stereo unspecified) belongs 9.2%; to `COc1cc(OC)cc(C(=O)NCCSCc2ccco2)c1`, -1.5%.
`Cc1cc2ccccc2n2c(SCC(=O)N3CCN(C(=O)c4ccco4)CC3)nnc12`: the inhibition is -4.3%.
To `Cc1ccc(S(=O)(=O)N2CCC(C(=O)NCC3CCCO3)CC2)cc1` (stereo unspecified) belongs -9.7%; to `CCOC(=O)CSc1nc2c(sc(=S)n2CCc2ccccc2)c(=O)n1Cc1ccco1`, 66.9% (active).
As for `CCCOC(=O)Nc1ccccc1C(N)=O`, the figure is -7.2%.

Source of the values: PubChem BioAssay AID777 (Sanford-Burnham Center for Chemical Genomics, 2007).
